Measurements taken from PubChem BioAssay (Tox21).
Results filed as inconclusive are left out. Activity calls are given as the source filed them. Calls follow the shape of the dose curve; as a rule, active = well fitted curve in the direction sought with a large enough effect in the repeat runs; inconclusive = weak or mixed curves; inactive = no such curve, though single readings can be large; an effect the other way counts as inactive or inconclusive.

How the values were obtained:
[1] = qHTS RealTime-Glo MT Cell Viability Assay in HEK293 cells - 16 hour (AID 1224872); also: top concentration of the series differs between compounds; nearly all actives have a fitted effect of over 50% in size
Procedure, shortened: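 Viability tracked continuously by luminescence as live cells reduce a prosubstrate for NanoLuc; HEK293 cells preincubated 5 h, compound-treated at 37 C, and read at 0, 8, 16, 24, 32 and 40 h.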

[2] = qHTS RealTime-Glo MT Cell Viability Assay in HepG2 cells - 8 hour (AID 1224873); also: nearly all actives have a fitted effect of over 55% in size
Procedure, shortened: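 Real-time viability: cells seeded at 600 per well together with NanoLuc and cell-permeant prosubstrate, compounds added after 5 h incubation. Luminescence tracked at 0, 8, 16, 24, 32 and 40 h of exposure.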

[3] = qHTS RealTime-Glo MT Cell Viability Assay in HEK293 cells - 40 hour (AID 1224874); settings: RealTime-Glo luminescence; max response: active compounds read low; also: nearly all actives have a fitted effect of over 50% in size
Procedure, shortened: (§1)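 Tox21 screen in HEK293 using RealTime-Glo MT chemistry, with cells and reagent co-dispensed. Luminescence proportional to viable cell number was captured at intervals during 40 h compound exposure at 37 C.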

[4] = A CellTox Green Cytotoxicity Assay to monitor cytotoxicity in HEK293 cells - 24 hour (AID 1224875); also: series mostly up to about 77 µM; nearly all actives have a fitted effect of over 45% in size
Procedure, shortened: (§2)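 Seeding of HEK293 cells together with cytotoxicity dye preceded a 5 h incubation at 37 C/5% CO2. Test compounds in DMSO were then added and fluorescence monitored across 40 h.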

[5] = A CellTox Green Cytotoxicity Assay to monitor cytotoxicity in HepG2 cells - 16 hour (AID 1224876); also: nearly all actives have a fitted effect of over 45% in size
Procedure, shortened: (§3)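 Nonlytic assay: viable cells exclude the dye, so fluorescence scales with cell death. HepG2 at 600 cells/well, compounds added after 5 h, signal read across 40 h.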

[6] = qHTS RealTime-Glo MT Cell Viability Assay in HepG2 cells - 32 hour (AID 1224877); also: nearly all actives have a fitted effect of over 55% in size
Procedure, shortened: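 Viability was tracked continuously by NanoLuc luminescence from prosubstrate reduced by living HepG2 cells, at successive time points over 40 h of compound exposure. Cells with reagent were preincubated 5 h at 37 °C before compound addition.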

[7] = A CellTox Green Cytotoxicity Assay to monitor cytotoxicity in HepG2 cells - 24 hour (AID 1224878); also: nearly all actives have a fitted effect of over 45% in size
Procedure, shortened: as §3

[8] = A CellTox Green Cytotoxicity Assay to monitor cytotoxicity in HepG2 cells - 40 hour (AID 1224879); also: nearly all actives have a fitted effect of over 40% in size
Procedure, shortened: as §3

[9] = qHTS RealTime-Glo MT Cell Viability Assay in HEK293 cells - 0 hour (AID 1224880); also: top concentration of the series differs between compounds; nearly all actives have a fitted effect of over 45% in size
Procedure, shortened: as §1

[10] = A CellTox Green Cytotoxicity Assay to monitor cytotoxicity in HEK293 cells - 32 hour (AID 1224881); also: nearly all actives have a fitted effect of over 40% in size
Procedure, shortened: as §2
% is scaled to controls: 0 for no effect and ±100 for the full control effect.

c1ccc(CN(CC2=NCCN2)c2ccccc2)cc1
inactive: Potency [1] | outcome [2] | max response [3] -19.9% | Potency [4] | Potency [5] | Potency [6] | Potency [7] | Potency [8] | outcome [9] | Potency [10]

CC(C)CCCCCCc1ccc(OCCOCCO)cc1
inactive: Potency [1] | outcome [2] | max response [3] 2.16% | Potency [4] | Potency [5] | Potency [6] | Potency [7] | Potency [8] | outcome [9] | Potency [10]

CC(=O)Nc1ccc(C)c(Cl)c1
inactive: Potency [1] | outcome [2] | max response [3] -13.2% | Potency [4] | Potency [5] | Potency [6] | Potency [7] | outcome [9] | Potency [10]

CC(=O)N[C@@H](CC(C)C)C(=O)O
inactive: Potency [1] | outcome [2] | max response [3] -2.78% | Potency [4] | Potency [5] | Potency [6] | Potency [8] | outcome [9] | Potency [10]

CCCCC1CCC(=O)O1 (stereo not given)
inactive: Potency [1] | outcome [2] | max response [3] -3.25% | Potency [4] | Potency [5] | Potency [6] | Potency [7] | outcome [9] | Potency [10]

COC(=O)c1ccc(OC)cc1
inactive: Potency [1] | outcome [2] | max response [3] 0.622% | Potency [4] | Potency [5] | Potency [6] | Potency [8] | outcome [9] | Potency [10]

CCCCCCC
inactive: Potency [1] | outcome [2] | max response [3] -15.1% | Potency [4] | Potency [5] | Potency [6] | Potency [7] | Potency [8] | Potency [10]

O=CCCc1ccccc1
inactive: Potency [1] | outcome [2] | max response [3] 4.45% | Potency [4] | Potency [5] | Potency [6] | Potency [7] | Potency [8] | Potency [10]

NC(=O)NS(=O)(=O)c1ccc(Cl)cc1
inactive: Potency [1] | outcome [2] | max response [3] 0.44% | Potency [4] | Potency [5] | Potency [6] | Potency [7] | Potency [8] | outcome [9] | Potency [10]

C/C(=N\O)[C@@H](C)NCC(C)(C)CN[C@H](C)/C(C)=N/O
inactive: Potency [1] | outcome [2] | max response [3] 0.121% | Potency [4] | Potency [5] | Potency [6] | Potency [7] | Potency [8] | outcome [9] | Potency [10]

CCc1cc(Cl)c(OC)c(C(=O)NC[C@@H]2CCCN2CC)c1O
inactive: Potency [1] | outcome [2] | max response [3] -13.1% | Potency [4] | Potency [5] | Potency [6] | Potency [7] | outcome [9] | Potency [10]

CCCOCCC
inactive: Potency [1] | outcome [2] | max response [3] 23.9% | Potency [4] | Potency [5] | Potency [6] | Potency [7] | outcome [9] | Potency [10]

O=C1C=CC(=O)O1
inactive: Potency [1] | outcome [2] | max response [3] 12.6% | Potency [4] | Potency [5] | Potency [6] | Potency [7] | Potency [8] | Potency [10]

Cc1cc2c(s1)Nc1ccccc1N=C2N1CCN(C)CC1
inactive: Potency [1] | outcome [2] | max response [3] 3.41% | Potency [4] | Potency [5] | Potency [6] | Potency [7] | outcome [9] | Potency [10]

CCOC(=O)c1cc(=O)c2c(OCC(COc3cccc4oc(C(=O)OCC)cc(=O)c34)OC(=O)[C@@H](N)CCCCN)cccc2o1
inactive: Potency [1] | outcome [2] | max response [3] 3.47% | Potency [4] | Potency [5] | Potency [6] | Potency [7] | Potency [8] | Potency [10]

COC(=O)C(C)O (stereo not given)
inactive: Potency [1] | outcome [2] | max response [3] 3.12% | Potency [4] | Potency [5] | Potency [6] | Potency [7] | Potency [10]

CN1[C@@H]2CC[C@H]1CC(OC(=O)c1c[nH]c3ccccc13)C2 (stereo not given in full)
inactive: Potency [1] | outcome [2] | max response [3] 4.75% | Potency [4] | Potency [5] | Potency [6] | Potency [8] | outcome [9] | Potency [10]

CC(C)(C)c1ccc(OC(=O)c2ccccc2O)cc1
inactive: Potency [1] | outcome [2] | max response [3] -15.3% | Potency [4] | Potency [5] | Potency [6] | Potency [7] | outcome [9] | Potency [10]

CO[Si](C)(C)OC
inactive: Potency [1] | outcome [2] | max response [3] -0.595% | Potency [4] | Potency [5] | Potency [6] | Potency [7] | Potency [8] | Potency [10]

Oc1ccccc1F
inactive: Potency [1] | outcome [2] | max response [3] 16.1% | Potency [4] | Potency [5] | Potency [6] | Potency [8] | Potency [10]

OCCN(CCO)CCN(CCO)CCO
inactive: Potency [1] | outcome [2] | max response [3] -1.3% | Potency [4] | Potency [5] | Potency [6] | outcome [9] | Potency [10]

CS(=O)(=O)c1ccc([C@@H](O)[C@@H](CF)NC(=O)C(Cl)Cl)cc1
inactive: Potency [1] | outcome [2] | max response [3] 11.3% | Potency [4] | Potency [6] | Potency [7] | outcome [9] | Potency [10]

C=Cc1ccccc1
inactive: Potency [1] | outcome [2] | max response [3] 10.3% | Potency [4] | Potency [6] | Potency [8] | Potency [10]
